Data: ChEMBL document CHEMBL1157539, “Thousands of chemical starting points for antimalarial lead identification” (Nature, 2010)

These compounds were tested on Plasmodium falciparum (assay: GSK_TCMDC: Inhibition of Plasmodium falciparum 3D7 in whole red blood cells, using parasite LDH activity as an index of growth. Test compounds present at 2uM).
Assay type: functional

Structure (SMILES)	Inhibition
Cl.c1ccc(-c2ccc3c(Nc4ccc5[nH]ncc5c4)ccnc3c2)nc1	100%
CCNC(=O)Nc1ccc(N(C)c2ccnc(NC3CC3)n2)cc1	100%
Cc1nccn1CCNC(=O)CN1CCC2(CCC1=O)CC(=O)c1ccccc1O2 (centres undefined)	98%
COc1ccc2nccc([C@@H](O)CN3CCC(NC(=O)C(=Cc4ccc(Cl)cc4Cl)c4ccc(-c5ccccc5)cc4)CC3)c2c1	100%
Fc1ccc(Nc2nnc(CNC3CCN(Cc4ccc(Cl)c(Cl)c4)CC3)[nH]2)cc1	100%
CCOc1c(N2CCN(CCCCNC(=O)c3ccc(NC(=O)c4ccc(Cl)cc4)cc3)CC2)ccc2ccccc12.Cl	100%
O=C(Nc1cccc(CN2CCCN(Cc3ncc[nH]3)CC2)c1)c1ccc(-c2ccccc2)cc1.O=C(O)C(F)(F)F	100%
Cc1cc(NCCC(=O)NCCOc2ccccc2)nc(NCCOc2ccccc2)n1.O=C(O)C(F)(F)F	92%
Cc1c(C(=O)C2CC2CN2CCC(N3CCCC3)CC2)sc2ccccc12 (centres undefined)	94%
CSc1nccc(-c2ccc3ccnc(N)c3c2)n1	100%
CC(Oc1cc(-n2cnc3ccc(NC(=O)CCN4CCCCC4)cc32)sc1C(N)=O)c1ccccc1Cl (centres undefined)	99%
COc1cc2c(cc1N(C(C)C)S(=O)(=O)c1sc3ccc(Cl)cc3c1C)CCNCC2.Cl	91%
CN(CCCNC(=S)NC12CC3CC(CC(C3)C1)C2)CCCNc1ccnc2cc(Cl)ccc12	100%
O=C(O)C(F)(F)F.O=S(=O)(/C=C/c1ccccc1)N(Cc1ccc(-c2ccc(CNCCc3ccccc3)cc2)cc1)CC1CCCCN1 (centres undefined)	100%
